Measured values taken from PubChem BioAssay (Tox21).
Records with an inconclusive call do not appear. Activity calls are given as the source filed them. Calls come from the whole dose curve; as a rule, active = well fitted curve in the direction sought with a large enough effect in the repeat runs; inconclusive = weak or mixed curves; inactive = no such curve, though single readings can be large; an effect the other way counts as inactive or inconclusive.

Legend:
[1] = A CellTox Green Cytotoxicity Assay to monitor cytotoxicity in HEK293 cells - 24 hour (AID 1224875); note: nearly all actives have a fitted effect of over 45% in size; note: potency is the fitted concentration of half-maximal effect; for activity change: series mostly up to about 77 µM
Method in brief: (§1)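 Homogeneous no-lysis format: HEK293 cell suspension mixed with CellTox Green reagent, seeded, incubated 5 h at 37 C/5% CO2, then dosed by pintool with compound in DMSO.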

[2] = A CellTox Green Cytotoxicity Assay to monitor cytotoxicity in HepG2 cells - 16 hour (AID 1224876); note: nearly all actives have a fitted effect of over 45% in size; note: potency is the fitted concentration of half-maximal effect
Method in brief: (§2)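 Fluorescent DNA-binding dye, 600 HepG2 cells/well, 5 h preincubation then compound in DMSO; same plates read at 0–40 h, 37 C.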

[3] = qHTS RealTime-Glo MT Cell Viability Assay in HepG2 cells - 32 hour (AID 1224877); note: nearly all actives have a fitted effect of over 55% in size
Method in brief: (§3)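 Cells + NanoLuc/prosubstrate dispensed (600 cells/well) → 5 h at 37 C/5% CO2 → compounds in DMSO transferred → 40 h incubation at 37 C, luminescence read at 0, 8, 16, 24, 32, 40 h.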

[4] = A CellTox Green Cytotoxicity Assay to monitor cytotoxicity in HepG2 cells - 24 hour (AID 1224878); note: nearly all actives have a fitted effect of over 45% in size; note: potency is the fitted concentration of half-maximal effect
Method in brief: as §2

[5] = A CellTox Green Cytotoxicity Assay to monitor cytotoxicity in HepG2 cells - 40 hour (AID 1224879); note: nearly all actives have a fitted effect of over 40% in size; note: potency is the fitted concentration of half-maximal effect
Method in brief: as §2

[6] = qHTS RealTime-Glo MT Cell Viability Assay in HEK293 cells - 0 hour (AID 1224880); note: top concentration of the series differs between compounds; nearly all actives have a fitted effect of over 45% in size
Method in brief: (§4)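 Measured as luminescence from the same continuously cultured HEK293 wells at successive time points (0, 8, 16, 24, 32, 40 h) after compound addition. Reagent present from seeding; dosing at 5 h; incubation 37 C.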

[7] = A CellTox Green Cytotoxicity Assay to monitor cytotoxicity in HEK293 cells - 32 hour (AID 1224881); note: nearly all actives have a fitted effect of over 40% in size; note: potency is the fitted concentration of half-maximal effect
Method in brief: as §1

[8] = A CellTox Green Cytotoxicity Assay to monitor cytotoxicity in HepG2 cells - 32 hour (AID 1224883); note: nearly all actives have a fitted effect of over 50% in size; note: potency is the fitted concentration of half-maximal effect
Method in brief: as §2

[9] = A CellTox Green Cytotoxicity Assay to monitor cytotoxicity in HEK293 cells - 8 hour (AID 1224884); note: nearly all actives have a fitted effect of over 35% in size; note: potency is the fitted concentration of half-maximal effect
Method in brief: as §1

[10] = qHTS RealTime-Glo MT Cell Viability Assay in HEK293 cells - 24 hour (AID 1224886); note: nearly all actives have a fitted effect of over 50% in size; note: potency is the fitted concentration of half-maximal effect; for activity change, negative = cytotoxicity: top concentration of the series differs between compounds
Method in brief: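 Tox21 10K qHTS, HEK293, 600 cells/well, RealTime-Glo reagent co-dispensed with cells; 5 h preincubation, compound by pintool, 37 C, luminescence at 0–40 h.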

[11] = qHTS RealTime-Glo MT Cell Viability Assay in HEK293 cells - 8 hour (AID 1224887); note: nearly all actives have a fitted effect of over 50% in size; note: potency is the fitted concentration of half-maximal effect; for activity change, negative = cytotoxicity: top concentration of the series differs between compounds
Method in brief: as §4

[12] = A CellTox Green Cytotoxicity Assay to monitor cytotoxicity in HEK293 cells - 16 hour (AID 1224888); note: nearly all actives have a fitted effect of over 35% in size; note: potency is the fitted concentration of half-maximal effect
Method in brief: as §1

[13] = qHTS RealTime-Glo MT Cell Viability Assay in HepG2 cells - 0 hour (AID 1224889); note: nearly all actives have a fitted effect of over 50% in size
Method in brief: as §3

[14] = A CellTox Green Cytotoxicity Assay to monitor cytotoxicity in HepG2 cells - 8 hour (AID 1224890); note: nearly all actives have a fitted effect of over 45% in size; note: potency is the fitted concentration of half-maximal effect
Method in brief: as §2

[15] = qHTS assay to identify small molecule antagonists of the androgen receptor (AR) signaling pathway using the MDA cell line in the presence of 0.5 nM R1881 - cell viability counter screen (AID 1259242); note: nearly all actives have a fitted effect of over 45% in size
Method in brief: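 Human breast carcinoma MDA-kb2 cells, cultured without CO2, receive compounds alongside 0.5 nM (final) R1881 agonist. After 16 hr at 37C, viability is taken as live-cell protease signal.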

[16] = A CellTox Green Cytotoxicity Assay to monitor cytotoxicity in HepG2 cells - 0 hour (AID 1224882); note: nearly all actives have a fitted effect of over 35% in size; note: potency is the fitted concentration of half-maximal effect
Method in brief: as §2

[17] = qHTS assay to identify small molecule antagonists of the estrogen receptor alpha (ER-alpha) signaling pathway using the BG1 cell line in the presence of 0.1 nM 17-beta-estradiol - cell viability counter screen (AID 1259241); note: nearly all actives have a fitted effect of over 40% in size
Method in brief: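 The cell line endogenously expresses full-length ER-alpha and carries four EREs driving luciferase. Cells are cultured 5 days hormone-free, treated 22 hr with compounds and 0.1 nM estradiol, then viability is read by fluorescence.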

[18] = biological target: Androgen receptor (Homo sapiens) (UniProt P10275); test: qHTS assay to identify small molecule antagonists of the androgen receptor (AR) signaling pathway using the MDA cell line in the presence of 0.5 nM R1881 (AID 1259243); note: nearly all actives have a fitted effect of over 50% in size; note: potency is the fitted concentration of half-maximal effect
Method in brief: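 Cells: MDA-kb2 (MMTV-luc). Stimulus: 0.5 nM R1881. Time: 16 hr, 37C, no CO2. Detection: ONE-Glo luminescence after 30 min at RT.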

[19] = biological target: Estrogen receptor (Homo sapiens) (UniProt P03372); test: qHTS assay to identify small molecule antagonists of the estrogen receptor alpha (ER-alpha) signaling pathway using the BG1 cell line in the presence of 0.1 nM 17-beta-estradiol (AID 1259244); note: nearly all actives have a fitted effect of over 50% in size; note: potency is the fitted concentration of half-maximal effect
Method in brief: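 Seeding of stripped-serum-adapted VM7Luc4E2 cells, 24 h attachment, compound transfer, then 0.1 nM final 17beta-estradiol; after 22 h incubation, ONE-Glo reagent and luminescence reading.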

[20] = qHTS RealTime-Glo MT Cell Viability Assay in HepG2 cells - 16 hour (AID 1224885); note: nearly all actives have a fitted effect of over 50% in size
Method in brief: as §3
% is set by controls: 0 for no effect and ±100 for the full control effect.

Chain of Estrogen receptor (Homo sapiens) (P03372 whole entry, looked up): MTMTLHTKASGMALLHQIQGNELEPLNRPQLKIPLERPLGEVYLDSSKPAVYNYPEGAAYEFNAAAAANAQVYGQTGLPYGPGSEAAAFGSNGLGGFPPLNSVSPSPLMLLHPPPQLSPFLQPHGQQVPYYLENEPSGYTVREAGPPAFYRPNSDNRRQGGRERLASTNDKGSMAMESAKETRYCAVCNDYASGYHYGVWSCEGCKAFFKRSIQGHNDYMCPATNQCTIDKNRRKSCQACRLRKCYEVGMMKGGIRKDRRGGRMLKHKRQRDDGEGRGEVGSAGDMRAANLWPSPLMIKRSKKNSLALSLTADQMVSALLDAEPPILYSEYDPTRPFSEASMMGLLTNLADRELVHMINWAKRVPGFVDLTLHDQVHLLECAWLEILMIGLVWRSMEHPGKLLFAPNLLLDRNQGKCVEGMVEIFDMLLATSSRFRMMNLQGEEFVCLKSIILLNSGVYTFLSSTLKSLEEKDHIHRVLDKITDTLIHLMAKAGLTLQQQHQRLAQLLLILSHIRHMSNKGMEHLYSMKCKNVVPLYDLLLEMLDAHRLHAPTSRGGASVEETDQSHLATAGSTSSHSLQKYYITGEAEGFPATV
Chain of Androgen receptor (Homo sapiens) (P10275 whole entry, looked up): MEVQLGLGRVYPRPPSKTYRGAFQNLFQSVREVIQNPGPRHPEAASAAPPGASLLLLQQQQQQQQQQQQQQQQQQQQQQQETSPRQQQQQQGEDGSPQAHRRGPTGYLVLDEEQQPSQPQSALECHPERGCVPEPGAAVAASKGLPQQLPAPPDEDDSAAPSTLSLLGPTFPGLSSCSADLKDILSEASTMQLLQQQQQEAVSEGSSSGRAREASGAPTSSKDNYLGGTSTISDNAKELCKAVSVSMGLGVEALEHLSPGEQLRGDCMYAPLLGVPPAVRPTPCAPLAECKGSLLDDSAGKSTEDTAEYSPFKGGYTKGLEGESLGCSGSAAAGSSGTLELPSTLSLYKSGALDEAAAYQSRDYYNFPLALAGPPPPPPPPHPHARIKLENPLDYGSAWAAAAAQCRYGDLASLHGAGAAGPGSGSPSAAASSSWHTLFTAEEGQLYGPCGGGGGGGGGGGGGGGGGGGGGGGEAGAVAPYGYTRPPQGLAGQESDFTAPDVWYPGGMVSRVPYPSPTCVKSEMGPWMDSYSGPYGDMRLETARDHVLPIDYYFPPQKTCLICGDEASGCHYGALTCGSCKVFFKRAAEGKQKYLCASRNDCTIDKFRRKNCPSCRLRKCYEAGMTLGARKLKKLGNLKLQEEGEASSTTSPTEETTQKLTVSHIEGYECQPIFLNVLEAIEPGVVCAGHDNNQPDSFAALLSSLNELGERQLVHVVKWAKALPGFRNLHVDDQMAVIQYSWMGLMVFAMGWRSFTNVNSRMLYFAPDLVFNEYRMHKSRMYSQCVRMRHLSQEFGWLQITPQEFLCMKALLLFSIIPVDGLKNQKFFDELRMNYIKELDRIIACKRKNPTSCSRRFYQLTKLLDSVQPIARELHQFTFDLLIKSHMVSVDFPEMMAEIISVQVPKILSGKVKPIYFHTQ

CO[Si](OC)(c1ccccc1)c1ccccc1
inactive: Potency [1] | Potency [2] | Potency [3] | Potency [4] | Potency [5] | Potency [6] | Potency [7] | Potency [8] | Potency [9] | Potency [10] | Potency [11] | Potency [12] | Potency [13] | Potency [14] | Potency [15]

C=CCc1cc(S(=O)(=O)c2ccc(O)c(CC=C)c2)ccc1O
inactive: Potency [1] | Potency [2] | Potency [4] | Potency [5] | Potency [7] | Potency [16] | Potency [8] | Potency [9] | Potency [12] | Potency [14] | Potency [17] | Potency [15] | Potency [18]
active: Potency [10] 27.5 µM | Potency [11] 24.5 µM | Potency [19] 61.1 µM

O=C(NCc1ncc(C(F)(F)F)cc1Cl)c1c(Cl)cccc1Cl
active: Potency [5] 17.4 µM | Potency [8] 21.9 µM | Potency [10] 21.9 µM | Potency [18] 54.5 µM
inactive: Potency [1] | Potency [2] | Potency [3] | Potency [6] | Potency [7] | Potency [16] | Potency [9] | Potency [20] | Potency [12] | Potency [13] | Potency [14]

c1ccc2c(c1)-c1ccc3ccc4cccc5cc-2c1c3c45
active: Potency [5] 9.52 µM
inactive: Potency [1] | Potency [2] | Potency [3] | Potency [6] | Potency [16] | Potency [20] | Potency [10] | Potency [11] | Potency [12] | Potency [13] | Potency [14] | Potency [17]

CC(C)(c1ccc(Oc2ccc(N)cc2)cc1)c1ccc(Oc2ccc(N)cc2)cc1
active: Potency [19] 61.1 µM
inactive: Potency [1] | Potency [2] | Potency [3] | Potency [5] | Potency [6] | Potency [7] | Potency [16] | Potency [8] | Potency [9] | Potency [12] | Potency [13] | Potency [14] | Potency [17]

COc1cc2ncnc(Nc3cccc(Cl)c3)c2cc1OC
inactive: activity change [1] -0.939% [at 15.8 µM, stronger effect = higher value] | cytotoxicity increase [2] -17.7% [at 15.8 µM] | activity change, negative = cytotoxic [3] 8.78% [at 15.8 µM] | cytotoxicity increase [5] -19.3% [at 15.8 µM] | activity change, negative = cytotoxicity [6] -2.52% [at 15.8 µM] | cytotoxicity increase [7] 0.0774% [at 15.8 µM] | cytotoxicity increase [8] -17.4% [at 15.8 µM] | cytotoxicity increase [9] -7.13% [at 15.8 µM] | activity change, negative = cytotoxic [20] -11.4% [at 15.8 µM] | activity change, negative = cytotoxicity [10] -2.37% [at 15.8 µM] | activity change, negative = cytotoxicity [11] -3.64% [at 15.8 µM] | activity change [12] -3.26% [at 15.8 µM, stronger effect = higher value] | activity change, negative = cytotoxicity [13] -27.3% [at 15.8 µM] | cytotoxicity increase [14] -18% [at 15.8 µM] | activity change, negative = cytotoxicity [17] -7.05% [at 19 µM] | activity, negative = inhibition [18] 23.3% [at 19 µM]

O=C(O)C[C@H](O)C[C@H](O)/C=C/c1c(C2CC2)nc2ccccc2c1-c1ccc(F)cc1
active: Potency [5] 2.61 µM | Potency [8] 2.61 µM
inactive: activity change [1] 1.41% [at 15.8 µM, stronger effect = higher value] | cytotoxicity increase [2] 7.91% [at 15.8 µM] | activity change, negative = cytotoxic [3] -27.7% [at 15.8 µM] | activity change, negative = cytotoxicity [6] 8.78% [at 15.8 µM] | cytotoxicity increase [7] -0.515% [at 15.8 µM] | cytotoxicity [16] 0.628% [at 15.8 µM] | cytotoxicity increase [9] -1.19% [at 15.8 µM] | activity change, negative = cytotoxic [20] 0.557% [at 15.8 µM] | activity change, negative = cytotoxicity [10] -0.416% [at 15.8 µM] | activity change, negative = cytotoxicity [11] 5.42% [at 15.8 µM] | activity change [12] 2.31% [at 15.8 µM, stronger effect = higher value] | activity change, negative = cytotoxicity [13] -0.353% [at 15.8 µM] | cytotoxicity increase [14] -9.83% [at 15.8 µM] | viability change, negative = cytotoxic [15] -6.18% [at 19 µM] | activity, negative = inhibition [18] 31.2% [at 19 µM] | activity change, negative = inhibition [19] 17.2% [at 19 µM]

CN(C/C=C/c1ccccc1)Cc1cccc2ccccc12
active: Potency [1] 19 µM | Potency [2] 23.9 µM | Potency [4] 23.9 µM | Potency [5] 21.3 µM | Potency [7] 19 µM | Potency [16] 19 µM | Potency [8] 23.9 µM | Potency [9] 19 µM | Potency [12] 19 µM | Potency [14] 23.9 µM
inactive: Potency [6] | Potency [11] | Potency [13] | Potency [15] | Potency [19]
